# Data as given in PubChem BioAssay AID504466 (National Center for Advancing Translational Sciences (NCATS), 2011).
# Out of some 330,000 compounds screened, about 4,200 (1.3%) were called active. Entries that show only a call come without a potency. Inconclusive results (about 6%) are left out. Calls come from the whole dose curve; as a rule, active = well fitted activation curve with a large enough effect; inconclusive = small, poorly fitted or top-dose-only effect; inactive = no such curve, though single readings can be large or run the other way. The sample as a whole holds a higher share of actives than the screen did.
# Test: qHTS screen for small molecules that induce genotoxicity in human embryonic kidney (HEK293T) cells expressing luciferase-tagged ELG1; note: nearly all actives have a fitted effect of over 60% in size
# Conditions: HEK293T ELG1-luciferase reporter, luminescence, 16 h; series mostly up to 46 µM
# Summary of the method: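 Cells (2,000/well) expressing the ELG1-luciferase fusion are dosed by pin tool and kept 16 hr at 37 °C, 5% CO2. Signal comes from ONE-Glo luciferase reagent after 30 min at room temperature.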
# Potency is the fitted concentration of half-maximal effect.
row,SMILES,Potency
1,O=C(NCCc1cccc(F)c1)C1CCCN(c2nc3ccccc3s2)C1 (stereo not drawn),inactive
2,C/C(=N\NC(=O)Cc1ccc(F)cc1)c1ccc(F)cc1,inactive
3,CCOC(=O)CSc1nnc(-c2ccc([N+](=O)[O-])cc2)o1,inactive
4,Cc1cc(N=Nc2ccc3ccccc3c2)ccc1O,7.3 µM (active)
5,Cc1ccsc1C(=O)NNC(=O)COc1ccc(Br)cc1,inactive
6,O=C1C=CN2CCCC2CC1 (stereo not drawn),inactive
7,O=C(CN1C(=O)c2cccc3cccc1c23)Nc1ccccc1,inactive
8,NC(=O)c1c(NC(=O)c2ccccc2)sc2c1CCCC2,8.2 µM (active)
9,Cc1ccccc1SCC(=O)OCC(=O)N1CC(=O)Nc2ccccc21,inactive
10,CC1CCCCC12NC(=O)N(CC(=O)N1CCN(c3ccccc3)CC1)C2=O (stereo not drawn),inactive
11,COc1ccc(C(=O)COC(=O)CN2C(=O)C3CC=CCC3C2=O)c(OC)c1 (stereo not drawn),inactive
12,Cc1ccc(C)c(NC(=O)COC(=O)c2nn(C)c(=O)c3ccccc23)c1,inactive
13,O=C(Nc1cccnc1)c1cc(Cl)ccc1Cl,inactive
14,O=C(CCc1ccc(S(=O)(=O)N2CCOCC2)cc1)OCC(=O)c1ccc(Br)cc1,inactive
15,COc1cc(OC)cc(C(=O)NCC(=O)OCC(=O)NC(C)CCc2ccccc2)c1 (stereo not drawn),inactive
16,CN(CC(=O)Nc1ccc(OC(F)F)cc1)S(=O)(=O)/C=C/c1ccccc1,inactive
17,O=C(CSC(=S)N1CCOCC1)c1cc(Br)cc(Br)c1O,inactive
18,O=C(COC(=O)c1cccnc1Cl)Nc1ccc(S(=O)(=O)N2CCOCC2)cc1,inactive
19,CCC(=O)N1CCCc2ccccc21,inactive
20,Cc1ccc(C(=O)c2c(NC(=O)c3ccccc3)sc(C)c2C)cc1,inactive
21,O=C(c1cnn(-c2ccc(Cl)cc2)c1)c1ccccc1O,7.3 µM (active)
22,CCN([C@H](CO)C(C)C)S(=O)(=O)c1ccccc1Br,inactive
23,CCOC(=O)C1CCCN(C(=O)CSc2nnc3nc(C)cc(C)n23)C1 (stereo not drawn),inactive
24,Cc1ccc(-c2noc(CSc3nnc(-c4ccccc4)n3C)n2)cc1,inactive
25,C=CCSc1nnc(NC(=O)c2ccc(NC(C)=O)cc2)s1,inactive

row,SMILES,Potency
1,CC[C@]12c3[nH]c4ccc(Cl)cc4c3CCN1C(=O)[C@@H](CC(=O)NCCCOC)C[C@@H]2C(=O)N1CCN(C(=O)C2CC2)CC1,inactive
2,O=C(OCC(=O)N1CCN(c2ccccc2)CC1)c1ccc([N+](=O)[O-])s1,inactive
3,CSc1ncccc1C(=O)Nc1ccc2c(c1)OCO2,inactive
4,CC(C)N(C(=O)[C@H]1C[C@H](CC(=O)NC(C)(C)C)C(=O)N2CCc3c([nH]c4ccc(Cl)cc34)[C@]12C)C(C)C,inactive
5,O=C(Nc1ccc(C(=O)O)c(O)c1)c1ccccc1,inactive
6,COC(=O)c1ccc(CSc2nc3cc(Cl)ccc3o2)cc1,inactive
7,N#CC(Cc1cc2ccccc2n1S(=O)(=O)c1ccccc1)OCc1ccccc1 (stereo not drawn),inactive
8,O=C(c1ccc(S(=O)(=O)NCc2ccco2)cc1)N1CCN(c2ccccc2)CC1,inactive
9,COC(=O)c1ccc(NC(=O)c2ccco2)cc1,20.6 µM (active)
10,O=C(NC(=O)c1ccccc1)Nc1ccccc1O,1.83 µM (active)
11,Cc1ccc(-c2noc(CC(c3ccccc3)c3ccccc3)n2)cc1,inactive
12,c1ccc(CCN2CN=C(Nc3nc4ccccc4o3)NC2)cc1,18.4 µM (active)
13,COc1cc(NC(=O)CN(C)S(=O)(=O)c2ccc3nc(C)sc3c2)cc(OC)c1,inactive
14,COc1ccc2nc(NC(=O)c3ccc(Br)s3)sc2c1,2.82 µM (active)
15,CCc1c(C)nc2cc(C)[nH]n2c1=O,inactive
16,Cc1ccc2nc(-c3ccc(SCC(=O)Nc4cc(C)on4)nc3)[nH]c2c1,1.84 µM (active)
17,CCCCC(=O)Nc1ccc(C(=O)Nc2cc(C(F)(F)F)ccc2Cl)cc1,inactive
18,COc1ccc(-c2noc(CCC(=O)N3CCN(c4cccc(C)c4)CC3)n2)cc1,inactive
19,Cc1ccccc1NC(=O)NNC(=O)OC(C)(C)C,inactive
20,Oc1ccc(/C=N/NC2=NCCCCC2)c(O)c1,7.31 µM (active)
21,CCCCNS(=O)(=O)CCNCc1ccccc1OC,inactive
22,CC(=O)Nc1ccc(NC(=S)NC(=O)/C=C/c2ccccc2)cc1,inactive
23,COc1ccc(-c2csc(-c3cccs3)n2)cc1OC,16.4 µM (active)
24,Cc1cc(=O)n2[nH]c(-c3sccc3-n3c(C)ccc3C)cc2n1,inactive
25,O=C1N[C@H](Cc2c[nH]c3ccccc23)COC(=O)[C@H](Cc2ccc(F)cc2)C/C=C\C[C@H]1CC(=O)N(CCO)Cc1ccccc1,inactive

row,SMILES,Potency
1,O=C(Nc1ccc(N2CCOCC2)cc1)c1cccc(S(=O)(=O)N2CCOCC2)c1,inactive
2,Cc1ccc(Br)c(NS(=O)(=O)c2cccc(C(=O)N3CCNC(=O)C3)c2)c1,inactive
3,Nc1ccc(-c2sc(N)nc2-c2ccccc2)cc1,inactive
4,COc1ccc(-c2nc3cnccn3c2NC2CCCCC2)cc1-c1cccc(Cl)c1,inactive
5,O=C(CN1C(=O)NC2(CCCCCC2)C1=O)Nc1ccc([N+](=O)[O-])cc1,inactive
6,COc1cccc(-c2sc3ccc(OC)cc3c2-c2ccc(OCCN3CCCCC3)cc2)c1,inactive
7,Oc1ccc(/C=N/Nc2ccc(C(F)(F)F)cn2)cc1O,20.6 µM (active)
8,COc1ccc(-n2nnnc2-c2nc3ccccc3s2)cc1,1.46 µM (active)
9,COc1cccc(C(=O)Nc2nnc(S(=O)(=O)N(C)c3ccccc3)s2)c1,inactive
10,Cc1ccccc1OCC(=O)Nc1nc(C)c(C(=O)N(C)C)s1,inactive
11,COc1ccc(NC(=O)N(C)C[C@H]2Oc3ccc(NC(=O)C4CC4)cc3C(=O)N([C@H](C)CO)C[C@@H]2C)cc1,inactive
12,O=C(CNC(=O)c1ccc2ccccc2c1)Nc1ncccc1O,inactive
13,Cc1cccc(NC(=O)COc2ccc(Br)cc2C)n1,2 µM (active)
14,CC1CCCCC12NC(=O)N(CC(=O)OCc1c(F)cccc1Cl)C2=O (stereo not drawn),inactive
15,C[C@@H]1CN([C@@H](C)CO)C(=O)c2cccc(NS(=O)(=O)c3ccc(F)cc3)c2O[C@H]1CN(C)C(=O)NC1CCCCC1,inactive
16,Cc1ccc(SCCC(=O)Nc2cc(C)on2)cc1,inactive
17,COc1cccc(-c2cc(C(=O)N3CCN(c4ccccc4OC)CC3)no2)c1,inactive
18,COc1ccccc1N(CC(=O)Nc1ccc(C)cc1Cl)S(=O)(=O)c1cccs1,inactive
19,O=C(Nc1ncccc1O)c1ccc(S(=O)(=O)N2CCCC2)cc1,inactive
20,C=CCC[C@@H](Cc1ccc(F)cc1)C(=O)O[C@H](CNC(=O)[C@H](CC=C)CC(=O)N(CCO)Cc1ccccc1)c1ccccc1,inactive
21,CCN(c1ccccc1)S(=O)(=O)c1cccc(C(=O)NCc2ccccc2CN2CCOCC2)c1,inactive
22,COc1cc(OC)c(C(=O)NNC(=O)c2ccccc2-n2cccc2)cc1OC,inactive
23,C/C(=N\NC(=O)c1ccoc1C)c1ccccc1O,18.3 µM (active)
24,Cc1ccc(NC(=O)c2ccc(Cl)nc2)cc1S(=O)(=O)N1CCOCC1,inactive
25,COc1ccccc1NC(=O)COC(=O)CNC(=O)C1CCCCC1,inactive

row,SMILES,Potency
1,O=C(OCC(=O)N1CCN(C(=O)c2ccco2)CC1)c1c(Cl)cccc1Cl,inactive
2,O=C(NCc1ccco1)c1nn2cccnc2c1Cl,inactive
3,CC(=O)Nc1cccc(C(=O)OCC(=O)NCc2cc(C)c(O)c(C)c2)c1,14.6 µM (active)
4,CN(c1ccccc1)S(=O)(=O)c1ccc(C(=O)NCCc2ccccc2)cc1,inactive
5,Oc1cccc2ccc(/C=C/c3ccc(Br)s3)nc12,20.6 µM (active)
6,CCC(C)N(C(=O)CSc1ncnc2c1cnn2-c1ccccc1)C1CCS(=O)(=O)C1 (stereo not drawn),inactive
7,COc1ccc(Cl)cc1NC(=O)COC(=O)c1ccc(Br)o1,inactive
8,Cc1noc(C)c1NC(=O)Nc1ccc2c(c1)C(=O)N([C@H](C)CO)C[C@H](C)[C@@H](CN(C)C(=O)Nc1ccccc1)O2,inactive
9,Cc1noc(NS(=O)(=O)c2ccc(N/C=C/C(=O)c3ccccc3)cc2)c1C,inactive
10,CCc1c(C)sc(NC(=O)c2ccc(Br)o2)c1C(=O)OC,inactive
11,CCOC(=O)c1cc2cc(C)ccc2[nH]1,20.6 µM (active)
12,CC(C)(C)OC(=O)C[C@@H]1C/C=C\C[C@@H](CC(=O)N(CCO)Cc2ccccc2)C(=O)N[C@H](Cc2ccccc2)COC1=O,inactive
13,COc1ccc(/C=N\NC(=O)c2sc(N)nc2C)cc1OC,inactive
14,CCc1ccc(-c2cc(C(=O)NCc3ccco3)c3ccccc3n2)s1,inactive
15,Cc1cccc(C)c1OC(=O)CSc1nnc(-c2ccccc2)o1,inactive
16,COc1ccc(S(=O)(=O)N2CCOCC2)cc1NC(=O)CSc1nnc(NC2CC2)s1,inactive
17,CC(C)(C)OC(=O)C[C@@H]1C/C=C\C[C@@H](CC(=O)N[C@H](CO)Cc2ccccc2)C(=O)NCCOC1=O,inactive
18,Cc1cccc(NC(=O)Nc2ccc(OCc3ccccc3)cc2)n1,inactive
19,CS(=O)(=O)N1CCc2nc(-c3ccccc3)sc2C1,9.2 µM (active)
20,CC(=O)c1ccc(S(=O)(=O)N2CCN(C(=O)/C=C/c3ccc4ccccc4n3)CC2)cc1,inactive
21,C=CCC[C@@H](Cc1ccc(F)cc1)C(=O)OC[C@H](Cc1c[nH]c2ccccc12)NC(=O)[C@@H](CC=C)CC(=O)N(CCO)Cc1ccccc1,inactive
22,COC(=O)c1ccc(CNC(=O)c2ccc(S(=O)(=O)N3CCCCCC3)cc2)cc1,inactive
23,O=C(Nc1cccc([N+](=O)[O-])c1)c1ccc2c(c1)OCO2,inactive
